Screens deposited in PubChem BioAssay by National Center for Advancing Translational Sciences (NCATS).
EPAC2 agonist = activates human EPAC2 exchange factor | Q8WZA2 | EPAC2 activation, biochemical qHTS; response scale: 100% = 6.5 mM cAMP response | Potency, µM (highest dose often 154 µM), inactives show top-dose activation, actives largely listed as activators | 360,000 tested, 0.079% active; further: nearly all actives have a fitted effect of over 50% in size
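EPAC2 (100 nM) mixed with Rap1B loaded with BODIPY-GDP (250 nM) plus 50 uM unlabeled GDP; compounds pinned in, 5 min RT, then read every 5 min for 30 min (ex 480, em 540 nm). Normalized to cAMP control.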
EPAC1 agonist = activates human EPAC1 exchange factor | 360,000 tested, 0.073% active | EPAC1 agonist qHTS, biochemical assay; response scale: 100% = response to 6.5 mM cAMP | O95398 | AID 720707 | Potency, µM (doses to about 154 µM), without a hit: at the highest dose activation, most hits filed as activators; further: nearly all actives have a fitted effect of over 60% in size
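Nucleotide exchange assay: 100 nM EPAC1 with 250 nM Rap1B loaded with BODIPY-GDP and 50 uM GDP, room temperature. Fluorescence (480/540 nm) read every 5 min for 30 min; signal change normalized to 6.5 mM cAMP as full agonist.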
EPAC1 antag = EPAC1 (human) antagonism. O95398. 360,000 tested, 0.14% active. EPAC1 GEF assay, Rap1b-BODIPY-GDP exchange fluorescence. Potency, µM (series often up to 115 µM), for inactives: at the highest dose activity change, negative = inhibition, usual class: inhibitors;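 further: plate controls were vehicle for no effect and positive control for full effect; nearly all actives have a fitted effect of over 50% in size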
USP1-UAF1 inh = USP1/UAF1 (human) deubiquitinase inhibition | O94782 | recombinant USP1/UAF1, Ub-Rhodamine cleavage fluorescence | Potency, µM (top dose mostly 57.1 µM), without a hit: at the top dose activity change, negative = inhibition, most hits filed as inhibitors | 390,000 tested, 0.23% active; further: on the % scale 0 is the no-effect control and ±100 the full control effect; nearly all actives have a fitted effect of over 60% in size
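High-throughput fluorogenic screen: 1nM USP1/UAF1 complex, Ub-Rho substrate 150nM final, 50mM HEPES pH 7.8 with 0.5mM EDTA, 0.1 mg/ml BSA, 1mM TCEP and 0.01% Tween-20.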
EPAC2 antagonist = EPAC2 (human) antagonism; Potency, µM (doses to about 114 µM), for inactives: top-dose activity, negative = inhibition, hits mostly inhibitors; Q8WZA2; 360,000 tested, 0.18% active; AID 720708; EPAC2 GEF exchange of Rap1B-BODIPY-GDP, fluorescence; further: on the % scale 0 is the no-effect control and ±100 the full control effect; nearly all actives have a fitted effect of over 45% in size
Active calls of the source: *; u = inconclusive; x = no result given. This is a sample that favours compounds with a hit; in the whole collection about 0.49% have one here. The call rests on the fitted dose curve; in most records, active means well fitted curve in the direction sought with a large enough effect; inconclusive means small, poorly fitted or top-dose-only effect, or another doubt; inactive means no such curve, though single readings can be large; an effect the other way counts as inactive or inconclusive. Potency means the concentration at half of the fitted maximal effect.

SMILES | EPAC2 agonist | EPAC1 agonist | EPAC1 antag | USP1-UAF1 inh | EPAC2 antagonist
CCc1ccc(CNc2ccc(O)cc2)cc1 | 9% | 0% | 8.9µM* | 28µM* | 15%
CCN(CC)C(=O)c1sc2nc(-c3cccs3)cc(-c3ccc(Cl)cc3)c2c1N | -11% | u | 17% | 28µM* | 55%
C=CCOc1ccc(C2C(C(=O)c3cccs3)=C(O)C(=O)N2c2nnc(C)s2)cc1 (configuration not stated) | -72% | -11% | 8% | 48% | 11%
Cc1ccc(/C=C2\SC(=S)N(NS(=O)(=O)c3ccc(C)cc3)C2=O)cc1 | -3% | 11% | u | -30% | 45µM*
CC(NC(=O)/C(C#N)=C/c1ccc(N2CCOCC2)cc1)c1ccccc1 (configuration not stated) | u | 89µM* | -23% | -10% | -3%
CC(CC(=O)Nc1ccc(F)cc1)S(=O)(=O)c1cc2c3c(c1)CCN3C(=O)CC2 (configuration not stated) | x | x | x | -20% | x
O=C(c1ccco1)N1N=C(C2CCCCC2)CC1(O)C(F)(F)F (configuration not stated) | 0% | -4% | -19% | -9% | u
CCN(c1cccc(C)c1)S(=O)(=O)c1nnc(NC(=O)c2ccccc2Cl)s1 | x | x | x | -11% | x
COc1ccccc1N1CCN(C(=O)c2cc3c(=O)n(C)c4ccccc4c3s2)CC1 | x | x | x | -24% | x
CCn1nc([N+](=O)[O-])c(C(C#N)c2nc3cc(C(F)(F)F)ccc3s2)c(Cl)c1=O (configuration not stated) | -13% | -11% | u | u | -29%
CCC1C/C(=C\c2cc(OC)c(OC)cc2OC)C(=O)/C(=C/c2cc(OC)c(OC)cc2OC)C1 (configuration not stated) | 11% | 1% | -6% | u | 10%
N#C/C(=C\c1ccc[nH]1)C(=O)Nc1ccccc1Cl | 7% | -15% | -19% | -21% | 14%
O=C(/C=C/c1ccc(-c2ccccc2[N+](=O)[O-])o1)c1ccco1 | 12% | 4% | 50µM* | -15% | 0%
CCOc1ccccc1N1CCN(C(=O)c2cc(-c3cc(OC)ccc3OC)nc3ccccc23)CC1 | 9% | 7% | u | 16µM* | -2%
O=C(Cc1ccc(Cl)cc1)Nc1ccc(S(=O)(=O)Nc2ncccn2)cc1 | 4% | -3% | -5% | -9% | -12%
CCCn1c(=N)c(C#N)cc2c(=O)n3ccccc3nc21 | 5% | 13% | 15% | u | 12%
N#C/C(=C\c1ccc(O)cc1)C(=O)NCc1ccccc1 | 8% | -1% | -10% | -14% | -3%
O=C1c2cccc3c(N4CCCCC4)ccc(c23)C(=O)N1c1ccccc1O | 100µM* | u | 4% | 28µM* | 1%
Cc1ccc(-c2nc(-c3cc4c([nH]c3=O)CC(C)(C)CC4=O)sc2C)cc1 | x | x | x | -26% | x
CC1(C(=O)NS(=O)(=O)c2ccc(F)cc2F)CCN1C(=O)C1(c2ccc(Cl)cc2)CCC1 (configuration not stated) | -1% | -17% | u | x | 35µM*
Cc1cccc(NC(=O)CSCC(=O)N(C)CCOc2ccc(Cl)cc2)c1 | 9% | 50µM* | -12% | -13% | -7%
CCN(CC)c1ccc(/C=C(/C#N)c2nc3ccc(C)cc3[nH]2)c(OC(C)C)c1 | u | u | 1% | 25µM* | 1%
COC(=O)c1cc(C(=O)c2ccc(Cl)cc2)n2c(=O)/c(=C\N(C)C)sc12 | 100µM* | 12% | -5% | 1% | 93%
CCOc1ccc2noc3c2c1C(=O)c1ccccc1-3 | 8% | -11% | 4% | -18% | 4%
CCN(CC)c1ccc2cc(NC(=O)CCC(=O)O)c(=O)oc2c1 | 27% | u | 26% | 28µM* | 33%
SMILES | EPAC2 agonist | EPAC1 agonist | EPAC1 antag | USP1-UAF1 inh | EPAC2 antagonist
COc1ccccc1Nc1nn2c(=O)c3ccc(C(=O)NCCc4ccccc4)cc3nc2s1 | x | x | x | -21% | x
CCOC(=O)CC1C(=O)NCCN1c1nc2ccc(C)cn2c(=O)c1/C=C1\SC(=S)N(CC(C)C)C1=O (configuration not stated) | u | 9% | 30% | 13µM* | 0%
COc1ccc2nc(N3CCCC3)c(C#N)cc2c1 | u | u | 32% | 28µM* | 32%
CCCCCCCCN1C(=O)[C@H](CC(=O)NCc2ccc(OC)c(OC)c2)C[C@@]2(C(=O)OCC)CCC=C12 | -14% | -25% | -22% | x | u
Cc1ccc(-n2nc3ccc(NC(=O)/C=C/c4ccco4)cc3n2)cc1 | -1% | -1% | 22µM* | -5% | -16%
COc1ccc(C2=C(N)c3ccccc3C2=O)cc1 | -5% | -2% | -6% | -18% | -2%
Oc1ccc(NCc2ccc(OCc3ccccc3)cc2)cc1 | 20% | 9% | u | 3.2µM* | -16%
N#CC1=C2SCN(C3CCCCC3)CN2C(=O)CC1c1ccc(Cl)cc1 (configuration not stated) | x | x | x | -22% | x
CCN(CC)c1ccc2cc(C(=O)Nc3ccccn3)c(=O)oc2c1 | 100µM* | 13% | 4% | u | 205%
CCOc1cc2c(C#N)c(N3CCCC3)nc(N)c2c(N)n1 | -6% | -8% | 0% | -26% | -9%
Cc1ccccc1OC(=O)CSc1nnc(-c2ccc3c(c2)OCO3)o1 | x | x | x | -18% | x
CCOc1cc(/C=C/C(=O)c2ccc(OC)c(CN3CCOCC3)c2)cc(Br)c1O | 18% | 21% | 17% | 35µM* | -9%
Oc1ccc(/C(Cc2ccc3ccccc3n2)=N\Nc2ccccc2)c(O)c1 | 23% | 17% | -27% | u | -15%
CCOc1cc(/C=C2/SC(=S)NC2=O)ccc1OC(=O)c1ccco1 | 3% | 3% | 35µM* | -23% | 35µM*
O=C(O)C1Nc2c(Cl)cc(Cl)c(Cl)c2C2C=CCC12 (configuration not stated) | 2% | 10% | u | -17% | 1%
CCCCCC(=O)Cc1cc(O)cc2c1C(=O)Oc1cc(O)c(C(=O)O)c(CCCCC)c1O2 | -9% | -10% | 40µM* | u | 16µM*
O=C1C=C(Nc2ccc(O)cc2)C(=O)c2ccccc21 | -1% | -11% | -6% | -27% | 0%
COc1ccc(OC)c(-c2csc(NC(=O)COC(=O)c3ccc(NC(=O)CC#N)cc3)n2)c1 | 1% | 10% | 79µM* | -11% | 0%
COc1ccc(NC(=O)/C(C#N)=C/c2ccc(C)o2)cc1 | x | x | x | -26% | x
O=C1c2cccc3c(N4CCCCC4)ccc(c23)C(=O)N1c1ccc(O)cc1 | 89µM* | 11% | 14% | u | 101%
Cc1ccc(C2CC(c3cccs3)=NN2C(=O)CSc2nc(=O)n3cc(C)ccc3n2)cc1 (configuration not stated) | 8% | 112µM* | -10% | -23% | 7%
